We go through 40 molecules from PubChem BioAssay (Tox21).

Active and inactive are the calls of the source. Calls follow the shape of the dose curve; as a rule, active = well fitted curve in the direction sought with a large enough effect in the repeat runs; inconclusive = weak or mixed curves; inactive = flat fitted curve, though single readings scatter.
% is scaled to controls: 0 for no effect and ±100 for the full control effect.

The nature of this assay: qHTS assay to test for compound auto fluorescence at 590 nm (red) in HepG2 cells (AID 720674). The conditions noted are these: HepG2 autofluorescence, red 540/590 nm, 1 h; series mostly up to 91.3 µM; fluorescence, relative to Rose Bengal: at the top concentration. The text has this: U.S. Tox21 Program National Center for Advancing Translational Sciences [NCATS] NIH Chemical Genomics Center [NCGC] U.S. Environmental Protection Agency [EPA] National Institutes of Environmental Health Sciences [NIEHS] National Toxicology Program [NTP] U.S. Food and Drug Administration [FDA] Tox21 Assay Overview: Compound auto fluorescence often interferes with screening of the compound library against various biological targets and signaling pathways. Some of these compounds may have fluorophoric properties. Such properties may interfere with the assay outputs resulting in false positives and/or negatives. To decrease such complications and ensure the compound activities are relevant in terms of biological response, the Tox21 10K compound library was screened for auto fluorescence. From the fluorophores used as reporter signals in our screening assays, the auto fluorescence equivalencies of compounds against three fluorophores have been evaluated: Triamterene, Fluorescein and Rose Bengal sodium for blue, green and red fluorescence, respectively. The fluorescence intensities were measured using Excitation/Emission wavelengths at 405/460nm, 485/535nm and 540/590nm for blue, green and red labels, respectively. This assay includes the red fluorescence data.
Tox21 Assay Protocol Summary: 2,000 HepG2 cells in 5 uL of culture medium (MEM containing 10% FBS) per well were dispensed into black wall/clear bottom 1536-well plates using a Multidrop Combi Dispenser (ThermoFisher Scientific, Waltham, MA). The assay plates were incubated overnight at 37 C to allow cell attachment to the well bottom, followed by the transfer of 23 nL compound or DMSO vehicle by a pintool work station (Kalypsys , San Diego, CA). After the assay plates were incubated for 1 hr at 37 C and 5% CO2, fluorescence intensities in the assay plates were measured by an Envision (PerkinElmer, Shelton, CT) plate reader using three labels for measuring blue, green and red fluorescence at […] 460, 535 and 590 nm respectively.
On the technique in general: qHTS replaces the single test concentration by a dilution series.
Turning to `COc1ccc(S(=O)(=O)Nc2nnc(CC(C)C)s2)cc1`, the call was inactive.
As to `CC(C)OC(C)C`, the “fluorescence, relative to Rose Bengal” value was -0.219% [at 95.7 µM] (inactive).
Regarding `OCC(CBr)(CBr)CBr`, the “fluorescence, relative to Rose Bengal” value is 0.0016% (inactive).
As to `NCCC(O)(P(=O)(O)O)P(=O)(O)O`, the “fluorescence, relative to Rose Bengal” value was -0.0289% [at 46 µM] (inactive).
Take `Oc1ccccc1C=NCc1ccccc1`: the “fluorescence, relative to Rose Bengal” value is 0.15% [at 46 µM] (inactive).
Same read-out and setting: the value for `C[C@]12CCC(=O)C=C1CC[C@@H]1[C@@H]2CC[C@@]2(C)[C@H]1CC[C@]2(O)C(=O)CO` was 0.561% [at 46 µM] (inactive); that for `CN1CCN(C2=Nc3ccccc3Oc3ccc(Cl)cc32)CC1` was 0.128% [at 18.6 µM] (inactive); that for `CC(=O)Nc1ccc(C)c(Cl)c1` was 0.228% (inactive).
The same measure, in the same setting: the same measure for `NC1=NCC2c3ccccc3Cc3ccccc3N12` (stereo not given): -0.697% [at 46 µM] (inactive); for `NS(=O)(=O)c1cc(-c2nn[nH]n2)c(NCc2cccs2)cc1Cl`: -0.647% [at 46 µM] (inactive).
In the case of `COc1ccccc1N1CCN(CCCNc2cc(=O)n(C)c(=O)n2C)CC1`, the outcome was inactive.
Turning to `CCOC(=O)COc1ccc2c(c1)CC(NCC(O)c1cccc(Cl)c1)CC2` (stereo not given), the “fluorescence, relative to Rose Bengal” value is 0.282% (inactive).
Same read-out and setting: the same measure for `COc1cc(C)ccc1C(C)C`: 0.0389% (inactive).
For `CN1CCC[C@@H]1Cc1c[nH]c2ccc(CCS(=O)(=O)c3ccccc3)cc12`, the “fluorescence, relative to Rose Bengal” value was -0.692% [at 46 µM] (inactive).
On the same count and under the same terms, the value for `CC(C)C(=O)OC/C=C/c1ccccc1` was 0.0243% (inactive); that for `CN(CCCN1c2ccccc2CCc2ccccc21)CC(=O)c1ccc(Cl)cc1` was 0.192% [at 46 µM] (inactive); that for `O=C(O[C@@H](C(=O)O)[C@@H](OC(=O)c1ccccc1)C(=O)O)c1ccccc1` was -0.0159% [at 95.7 µM] (inactive).
Take `CC(C)CC(=O)OCc1ccccc1`: the “fluorescence, relative to Rose Bengal” value was 0.129% (inactive).
For the molecule `COC(=O)C(C)O` (stereo not given), the “fluorescence, relative to Rose Bengal” value was 0.067% [at 95.7 µM] (inactive).
Still for that read-out and setting: the value for `CCCCNc1ccc(C(=O)OCCN(CC)CC)cc1` was -0.238% [at 46 µM] (inactive); that for `CN1C(=O)CC(c2ccccc2)C1=O` (stereo not given) was 0.0564% [at 46 µM] (inactive).
Take `O=C(C(Cl)Cl)N1CCOC12CCCCC2`: the “fluorescence, relative to Rose Bengal” value was -0.377% (inactive).
As to `O=c1oc2c(O)c(O)cc3c(=O)oc4c(O)c(O)cc1c4c23`, the “fluorescence, relative to Rose Bengal” value was -0.647% [at 46 µM] (inactive).
The same measure, in the same setting: the same measure for `Cc1c(-c2ccccc2)oc2c(C(=O)OCCN3CCCCC3)cccc2c1=O`: 0.822% [at 18.6 µM] (inactive).
On the same count and under the same terms, the same measure for `CC(CNC1CCCCC1)OC(=O)c1ccccc1` (stereo not given): -0.352% [at 18.6 µM] (inactive); for `CC(C)(C)c1ccc(OC(=O)c2ccccc2O)cc1`: -0.244% (inactive).
As to `FC(F)(F)C(Cl)(Cl)Cl`, the “fluorescence, relative to Rose Bengal” value was 0.107% (inactive).
Same read-out and setting: the same measure for `NC/C=C/C(=O)O`: -0.0699% [at 46 µM] (inactive); for `CCN(CCCc1ccccc1)CCCc1ccccc1`: 0.32% [at 18.6 µM] (inactive); for `CC(C)=CCCC(C)CCOC=O` (stereo not given): 0.0001% (inactive).
Same read-out and setting: the value for `O=C(O)[C@@H]1CSCN1` was -0.623% [at 46 µM] (inactive); that for `CCCCCCC` was 0.212% [at 95.7 µM] (inactive); that for `O=C(O)CN(CCN(CC(=O)O)CC(=O)O)CCN(CC(=O)O)CC(=O)O` was -0.136% [at 46 µM] (inactive).
Same read-out and setting: the value for `CC1=C(CC(=O)O)c2cc(F)ccc2/C1=C\c1ccc(S(C)(=O)=O)cc1` was 0.158% [at 46 µM] (inactive); that for `CCC(=O)Nc1ccc(O)cc1` was -0.107% [at 46 µM] (inactive); that for `Cc1cc(S(=O)(=O)O)c(N)cc1Cl` was 0.0942% (inactive).
Take `COc1ccccc1OCC(O)COC(N)=O` (stereo not given): the fluorescence, relative to Rose Bengal was -0.267% [at 18.6 µM] (inactive).
With `CCCCCCOc1ccc(N)cc1`, the “fluorescence, relative to Rose Bengal” value was 0.0163% (inactive).
With `C=CC1CO1` (stereo not given), the “fluorescence, relative to Rose Bengal” value is 0.0951% [at 95.7 µM] (inactive).
Still for that read-out and setting: the value for `O=c1[nH]cnc2c1ncn2[C@@H]1O[C@H](CO)[C@@H](O)[C@H]1O` was 0.0832% [at 46 µM] (inactive).
